Bioassay records: PubChem, National Center for Advancing Translational Sciences (NCATS)
Only a selection was taken, and hits are over-represented in it overall.
KDM5B inhibitor: KDM5B demethylase inhibition; AID 1347165; Q9UGL1; Potency, µM (highest dose often 57.7 µM), usual class: inhibitors; KDM5B demethylase, FDH-coupled NADH fluorescence (FDH is formaldehyde dehydrogenase); 220,000 tested, 2.6% active; active means well fitted inhibition curve with a large enough effect; further: 0% is about no effect; nearly all actives have a fitted effect of over 70% in size
Target sequence (Q9UGL1 whole entry, looked up): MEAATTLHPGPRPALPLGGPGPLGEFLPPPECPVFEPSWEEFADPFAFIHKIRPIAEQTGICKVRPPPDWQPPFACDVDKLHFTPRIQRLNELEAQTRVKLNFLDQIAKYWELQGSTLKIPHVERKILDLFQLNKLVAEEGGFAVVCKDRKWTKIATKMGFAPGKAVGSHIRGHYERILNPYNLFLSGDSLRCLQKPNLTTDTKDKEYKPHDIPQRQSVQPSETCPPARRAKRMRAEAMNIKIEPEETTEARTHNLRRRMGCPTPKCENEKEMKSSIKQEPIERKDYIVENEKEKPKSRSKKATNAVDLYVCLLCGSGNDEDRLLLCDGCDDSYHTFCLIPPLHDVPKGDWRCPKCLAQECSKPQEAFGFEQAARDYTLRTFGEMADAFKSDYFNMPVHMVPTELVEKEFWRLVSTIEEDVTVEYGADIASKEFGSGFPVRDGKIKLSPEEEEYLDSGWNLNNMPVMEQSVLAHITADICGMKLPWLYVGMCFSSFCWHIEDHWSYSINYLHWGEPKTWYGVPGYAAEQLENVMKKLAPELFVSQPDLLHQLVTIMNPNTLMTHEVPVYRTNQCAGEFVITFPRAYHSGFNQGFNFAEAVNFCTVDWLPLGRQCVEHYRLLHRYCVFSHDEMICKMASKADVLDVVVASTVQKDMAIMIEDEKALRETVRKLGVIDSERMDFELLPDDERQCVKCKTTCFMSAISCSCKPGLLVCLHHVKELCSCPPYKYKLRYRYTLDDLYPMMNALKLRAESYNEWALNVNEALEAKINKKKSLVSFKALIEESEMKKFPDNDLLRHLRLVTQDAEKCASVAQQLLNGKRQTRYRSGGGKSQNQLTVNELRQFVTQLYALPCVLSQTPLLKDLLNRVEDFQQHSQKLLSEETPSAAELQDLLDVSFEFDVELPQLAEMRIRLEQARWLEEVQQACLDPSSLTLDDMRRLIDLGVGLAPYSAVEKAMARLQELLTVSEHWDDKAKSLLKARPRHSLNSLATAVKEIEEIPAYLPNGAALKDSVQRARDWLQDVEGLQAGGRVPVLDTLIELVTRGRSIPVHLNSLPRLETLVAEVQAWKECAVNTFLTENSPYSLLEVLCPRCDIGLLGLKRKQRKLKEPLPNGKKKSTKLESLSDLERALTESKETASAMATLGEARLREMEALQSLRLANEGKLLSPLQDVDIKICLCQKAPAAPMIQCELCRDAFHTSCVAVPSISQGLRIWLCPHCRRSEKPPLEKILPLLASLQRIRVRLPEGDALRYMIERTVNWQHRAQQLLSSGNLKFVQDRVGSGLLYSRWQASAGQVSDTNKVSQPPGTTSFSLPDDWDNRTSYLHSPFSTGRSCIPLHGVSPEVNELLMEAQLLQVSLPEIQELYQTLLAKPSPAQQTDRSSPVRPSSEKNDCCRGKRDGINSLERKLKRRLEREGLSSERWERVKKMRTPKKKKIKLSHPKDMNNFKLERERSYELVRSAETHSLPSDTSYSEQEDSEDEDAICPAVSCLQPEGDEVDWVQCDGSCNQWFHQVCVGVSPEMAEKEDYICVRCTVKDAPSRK
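qHTS format, multiple compound concentrations. Buffer 50 mM HEPES pH 7.5/0.01% Tween-20; 200 nM KDM5BΔAP final; 10 min compound preincubation; substrate-mix levels 12.5 µM peptide, 25 µM α-KG, 0.25 mM NAD⁺; 30 min RT; ΔRFU.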
Starred values were filed as active, the others as inactive. Potency means the concentration at half of the fitted maximal effect.

`COC(=O)c1ccccc1NC(=O)N1CCC[C@@H](O)[C@H](NC(=O)c2ccc(OCc3c(C)noc3C)cc2)C1` gave KDM5B inhibitor 22µM*.
For Cn1nnnc1C1CCCN(C(=O)CCC2CCCC2)C1 (stereo not given) the results were KDM5B inhibitor inactive.
`Cc1ccc(Cl)cc1N1CCN(C(=O)c2ccc(Cn3cncn3)cc2)CC1` gave KDM5B inhibitor inactive.
Screening C=CCNc1nc(-c2ccc3c(c2)OCCCO3)cs1 returned KDM5B inhibitor inactive.
`CC(C)c1ccc(C(=O)NC(C)c2ccccc2F)cc1` (stereo not given) gave KDM5B inhibitor inactive.
For CNC(=O)CNC(=O)c1cc(Br)ccc1Cl the results were KDM5B inhibitor inactive.
`CCCN1CCC[C@H]1c1nc(-c2ccc(NCCOC)nc2)no1` gave KDM5B inhibitor inactive.
Cc1cc(C(=O)N2CCCC(c3nc(C4CCOCC4)no3)C2)n(C)n1 (stereo not given) was read as KDM5B inhibitor inactive.
Screening O=C1CCCc2cc(S(=O)(=O)NCC3CCC(C(=O)NCCc4ccccc4)CC3)ccc2N1 (stereo not given) returned KDM5B inhibitor inactive.
`C[C@H](NC(=O)c1ccccc1)C(=O)N1CCN(c2ccccc2)CC1` gave KDM5B inhibitor inactive.
`C[C@H](O)c1onc(-c2ccccc2)c1C(=O)N1CCOCC1` gave KDM5B inhibitor inactive.
CCOc1ccccc1N1CCN(C(=O)CNC(=O)c2ccc(OC)c(OC)c2)CC1 was read as KDM5B inhibitor inactive.
For O=C(Nc1cccc(-c2nc(-c3ccccc3)no2)c1)C1CC(=O)N(c2cccc(C(F)(F)F)c2)C1 (stereo not given) the results were KDM5B inhibitor inactive.
Screening O=[S+]1([O-])NCC2(CCCN(Cc3cccc(C(F)(F)F)c3)C2)Oc2ncccc21 (stereo not given) returned KDM5B inhibitor inactive.
CCc1nc2c(c(-c3ccc(OC)cc3)n1)CCN(Cc1ccc(OC)cc1)CC2 was read as KDM5B inhibitor inactive.
C=CCNC(=O)C(NC(=O)c1ccc(OC)cc1)C1CCN(C(=O)C2CC2)CC1 (stereo not given) was read as KDM5B inhibitor inactive.
`O=C(COc1ccc(F)cc1)N1CCCN(c2cc(-c3ccc(Br)cc3)[nH]n2)CC1` gave KDM5B inhibitor inactive.
Screening O=C(NCc1ccco1)N1CCc2n[nH]c(=O)n2CC1 returned KDM5B inhibitor inactive.
O=C1COc2ccc(-c3cccc(O)c3)nc2CN1CCOc1ccccc1 was read as KDM5B inhibitor inactive.
`COc1ccc(Cc2nc3nccc(-c4ccc(F)cc4OC)n3n2)cc1` gave KDM5B inhibitor 18µM*.
`CCN(CC)S(=O)(=O)c1ccc2c(c1)CCN2` gave KDM5B inhibitor inactive.
O=C(c1ccc(-c2ccccc2)cc1)N(Cc1ccco1)C1CC1 was read as KDM5B inhibitor inactive.
COc1ccc(-n2cc(-c3ccnc(NCCC4CCCN4C)n3)cn2)cc1 (stereo not given) was read as KDM5B inhibitor 28µM*.
Screening O=C(Cc1ccsc1)NCc1nnc2ccc(-c3ccc(Cl)cc3)nn12 returned KDM5B inhibitor 25µM*.
`COc1cccc(-c2cc(C(=O)NC3CC3)c3ccccc3n2)c1` gave KDM5B inhibitor inactive.
`CN(C(=O)CSc1nnc(-c2cccnc2)o1)C1(c2ccccc2Cl)CCCCC1=O` (stereo not given) gave KDM5B inhibitor inactive.
For CCCNC(=O)COc1ncnc2c(Cl)cc(Cl)cc12 the results were KDM5B inhibitor inactive.
`O=C(CCc1nnc2ccc(NCc3ccccc3Cl)nn12)Nc1cccnc1` gave KDM5B inhibitor inactive.
`Cc1ccc(-c2cnc(CCC(=O)N3CC(C(=O)N(C)C)Oc4ccccc43)o2)cc1C` (stereo not given) gave KDM5B inhibitor inactive.
Screening COc1ccc(CNC(=O)C[C@@H]2C[C@@H](C(C)C)[C@H](CNC(=O)c3ccc(NC(C)=O)cc3)C=C2C)cc1 returned KDM5B inhibitor inactive.
For O=C(NCCc1ccccc1F)NC1CC1 the results were KDM5B inhibitor inactive.
For CC(=O)Nc1cc(NC(=O)C2(C)CC2(Cl)Cl)ccc1C (stereo not given) the results were KDM5B inhibitor inactive.
For CC(C)(C)c1ccc(OCc2nn3c(-c4cccnc4)nnc3s2)cc1 the results were KDM5B inhibitor inactive.
`CCN(CC)C(=O)c1cc(-c2ccc(Cl)cc2)nc2ccccc12` gave KDM5B inhibitor inactive.
Screening c1ccc(Nc2cc3c(cn2)CN(Cc2ccn[nH]2)CCN3)cc1 returned KDM5B inhibitor inactive.
CN1[C@@H](CCC(=O)N2CCN(c3ccccn3)CC2)CNC(=O)[C@@H]2[C@H]1CCN2Cc1ccc(CO)o1 was read as KDM5B inhibitor 32µM*.
For CCCCNC(=O)Cc1csc2nc(C)c(-c3cc(C)n(-c4ccccc4CC)n3)c(=O)n12 the results were KDM5B inhibitor 32µM*.
C/C(=N\OC(=O)c1ccc(F)cc1)c1ccc(C)cc1 was read as KDM5B inhibitor inactive.
`Cn1cc(-c2cc3c(ccn3Cc3ccncc3)c(N3CCOCC3)n2)cn1` gave KDM5B inhibitor inactive.
c1cc(-c2noc([C@@H]3Cc4nc[nH]c4CN3CC3CCCCC3)n2)ccn1 was read as KDM5B inhibitor 35µM*.
Screening CCOC(=O)c1nn(Cc2ccc(OC)cc2)c2c1CN(C(=O)c1cn3ccccc3n1)CC2 returned KDM5B inhibitor inactive.
Screening Cc1ccc2c(n1)N(C)[C@H](CO)CCN(Cc1ccc(OC(F)(F)F)cc1)C2 returned KDM5B inhibitor inactive.
For CCOc1ccc(C2Cn3nnc(-c4nc(-c5cccc(C)c5)no4)c3CO2)cc1 (stereo not given) the results were KDM5B inhibitor 20µM*.
CCC(=O)Oc1ccc2c(-c3cc4ccccc4oc3=O)cc(=O)oc2c1 was read as KDM5B inhibitor inactive.
COc1cc(OC)c(NC(=O)CSCc2cc(=O)n3cccc(C)c3n2)cc1Cl was read as KDM5B inhibitor inactive.
`CN(C)[C@@H]1[C@@H](NC(=O)c2cc(=O)n(-c3ccccc3)[nH]2)[C@H]2CCO[C@H]21` gave KDM5B inhibitor inactive.
For CCN1CCC2(CCC1=O)CN(c1ncnc3c1CCC3)CCN2C (stereo not given) the results were KDM5B inhibitor inactive.
`Cc1nn2c(c1-c1ccccc1[S+](C)(=O)[O-])N(Cc1ccc3[nH]ccc3c1)CCC2` gave KDM5B inhibitor inactive.
CN1CC(=O)N(C2CCNC2)Cc2c1ncnc2N(C)Cc1ccc(F)cc1 (stereo not given) was read as KDM5B inhibitor inactive.
For Cc1cccc(NC(=O)COC(=O)Cn2cnc3c2c(=O)n(C)c(=O)n3C)c1 the results were KDM5B inhibitor inactive.
O=C(COc1ccc2c(c1)CCC2)NC1CCS(=O)(=O)C1 (stereo not given) was read as KDM5B inhibitor inactive.
Screening CCn1cnc2c1c(=O)n(CC(=O)Nc1cccc(C(C)=O)c1)c(=O)n2Cc1ccccc1 returned KDM5B inhibitor inactive.
Cc1cc(-c2ccccc2)nc(SCC(=O)c2ccc3c(c2)OCCCO3)n1 was read as KDM5B inhibitor inactive.
`O=C(COC(=O)c1ccc2ccccc2n1)Nc1cccc(Oc2ccccc2)c1` gave KDM5B inhibitor inactive.
For CC(=O)N/N=C/c1ccccc1OCCCOc1ccc(Cl)c(C)c1 the results were KDM5B inhibitor inactive.
For COc1cccc(-c2cc3c(ccn3Cc3cccnc3)c(C3=CCOCC3)n2)c1OC the results were KDM5B inhibitor 28µM*.
Screening CCC(C(=O)Nc1ccccc1OCc1cc(=O)n2cccc(C)c2n1)c1ccccc1 (stereo not given) returned KDM5B inhibitor inactive.
CN(Cc1ccccc1)C(=O)CSc1nnc(COc2ccc(Cl)cc2)n1C was read as KDM5B inhibitor inactive.
For COC(=O)c1ccccc1-c1ccc(/C=C(\C#N)c2nc3ccccc3[nH]2)o1 the results were KDM5B inhibitor inactive.
O=S(=O)(NCC1(c2ccccc2)CCC1)c1ccc(F)c(F)c1 was read as KDM5B inhibitor inactive.
Screening O=C1COc2ccc(OCc3ccc(F)cc3)nc2CN1CCOc1ccccc1 returned KDM5B inhibitor inactive.
